Values joined by “and” are separate entries in the source; they are usually repeats but may differ in a detail not shown here. Identical values can stand only once. Values without a mark were called inactive. Inconclusive results are not listed. Active and inactive are the calls of the source. Unless noted, the call rests on the fitted dose curve; in most records, active means well fitted curve in the direction sought with a large enough effect in the repeat runs; inconclusive means weak or mixed curves; inactive means no such curve, though single readings can be large; an effect the other way counts as inactive or inconclusive.

From PubChem BioAssay (Tox21) come the findings set out here.

Experiment [1] can be described thus: qHTS assay to identify small molecule agonists of the hypoxia (HIF-1) signaling pathway - cell viability counter screen (AID 1224844; calls by dose curve; further: nearly all actives have a fitted effect of over 50% in size). The gist of the method: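 HRE-bla ME-180 cells in medium with 0.5% dialyzed FBS were preincubated 5 hrs at 37C, exposed to compounds for 17 hrs, then viability was read as CellTiter-Glo luminescence after 30 min at room temperature, in the reporter wells.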
(qHTS replaces the single test concentration by a dilution series.)

Experiment [2] can be described thus: qHTS assay to identify small molecule agonists of H2AX (AID 1224845; active means well fitted activation curve with a large enough effect in the signal ratio in the repeat runs, not every such curve was filed as active; the % refers to the signal ratio). Summed up: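 Wild-type CHO-K1 cells plated overnight, then exposed 3 hr at 37C to compounds at 15 concentrations (0.76% DMSO). Lysed, then HTRF anti-pH2AX(S139)-cryptate/anti-H2AX-d2 detection after 24 hr at room temperature; emissions 665 and 620 nm.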
The nature of experiment [3]: qHTS assay to identify small molecule agonists of the hypoxia (HIF-1) signaling pathway (AID 1224846; active means well fitted activation curve with a large enough effect in the signal ratio in the repeat runs, not every such curve was filed as active; the % refers to the signal ratio). Summed up: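 HRE-bla ME-180 cells (beta-lactamase reporter under hypoxia response element) were plated at 2,000 cells/well in medium with 0.5% dialyzed FBS, rested 5 hrs, then given compounds in DMSO for 17 hrs at 37C, 5% CO2. Reporter induction was read with CCF4-AM FRET substrate.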

Experiment [4] in a line: qHTS assay to identify small molecule agonists of H2AX - cell viability counter screen (AID 1224847; calls by dose curve; further: top concentration of the series differs between compounds; nearly all actives have a fitted effect of over 30% in size). The gist of the method:
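After overnight plating of 1000 CHO-K1 cells per well, a 15-concentration compound series was applied for 3 hr at 37C. Luminescence from CellTiter-Glo, read following 30 min at room temperature, reflected cell viability.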

Experiment [5] in a line: qHTS assay to identify small molecule antagonists of the estrogen related receptor (ERR) signaling pathway from Tox21 library (AID 1224848). Further: nearly all actives have a fitted effect of over 50% in size. Further: potency means the concentration at half of the fitted maximal effect. Summed up:
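Cells: ERR line, 2,000/well; 6 h preincubation 37 C/5% CO2. Cpd in DMSO via pin tool; 18 h, 37 C. ONE-Glo, 30 min RT, luminescence.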

Experiment [6] is described as follows: qHTS assay to identify small molecule agonists of the estrogen related receptor (ERR) signaling pathway from Tox21 library (AID 1224849; calls by dose curve; further: nearly all actives have a fitted effect of over 15% in size). Conditions: ERR reporter cell line, ONE-Glo luciferase, 18 h; at 92.4 µM (top of the series). Summed up:
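ERR reporter cell line (NTP) seeded, rested 6 h at 37 C/5% CO2, then pinned with Tox21 compounds in DMSO. After 18 h at 37 C, ONE-Glo luciferase luminescence was read following 30 min at room temperature.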

Experiment [7] in a line: qHTS RealTime-Glo MT Cell Viability Assay in HepG2 cells - 24 hour (AID 1224867). Further: nearly all actives have a fitted effect of over 50% in size. The gist of the method:
(§1)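 Cells + NanoLuc/prosubstrate dispensed (600 cells/well) → 5 h at 37 C/5% CO2 → compounds in DMSO transferred → 40 h incubation at 37 C, luminescence read at 0, 8, 16, 24, 32, 40 h.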

A short description of experiment [8]: qHTS RealTime-Glo MT Cell Viability Assay in HEK293 cells - 32 hour (AID 1224868). Further: top concentration of the series differs between compounds; nearly all actives have a fitted effect of over 50% in size. Summed up:
(§2)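 Tox21 10K qHTS, HEK293, 600 cells/well, RealTime-Glo reagent co-dispensed with cells; 5 h preincubation, compound by pintool, 37 C, luminescence at 0–40 h.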

Experiment [9] is described as follows: qHTS RealTime-Glo MT Cell Viability Assay in HepG2 cells - 40 hour (AID 1224870). Further: nearly all actives have a fitted effect of over 50% in size. Summed up: (§3)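 HepG2 cells mixed with RealTime-Glo MT reagents (NanoLuc plus cell-permeant prosubstrate) were seeded at 600 cells/well, incubated 5 h at 37 C/5% CO2, then pinned with compounds in DMSO; nonlytic luminescence tracked viability during 40 h treatment.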
Experiment [10] in a line: A CellTox Green Cytotoxicity Assay to monitor cytotoxicity in HEK293 cells - 40 hour (AID 1224871). Further: nearly all actives have a fitted effect of over 45% in size. The gist of the method:
(§4)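 HEK293 cells premixed with CellTox Green dye were seeded at 600 cells/well and left 5 h at 37 C/5% CO2 before pin transfer of 23 nL compound in DMSO. Fluorescence from dye bound to dead-cell DNA was read during 40 h treatment.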

A short description of experiment [11]: qHTS RealTime-Glo MT Cell Viability Assay in HEK293 cells - 16 hour (AID 1224872). Summed up: as §2
Experiment [12] is described as follows: qHTS RealTime-Glo MT Cell Viability Assay in HepG2 cells - 8 hour (AID 1224873). Further: nearly all actives have a fitted effect of over 55% in size. The gist of the method:
as §3

A short description of experiment [13]: qHTS RealTime-Glo MT Cell Viability Assay in HEK293 cells - 40 hour (AID 1224874). Further: nearly all actives have a fitted effect of over 50% in size. Conditions: RealTime-Glo luminescence; max response: stronger effect = lower value. Summed up: (§5)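 HEK293 cells mixed with RealTime-Glo reagents (NanoLuc plus cell-permeant prosubstrate) at 600 cells/well, preincubated 5 h at 37 C/5% CO2, then given 23 nL compound in DMSO. Nonlytic luminescence from viable cells was read at 0, 8, 16, 24, 32 and 40 h.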

A short description of experiment [14]: A CellTox Green Cytotoxicity Assay to monitor cytotoxicity in HEK293 cells - 24 hour (AID 1224875). Further: nearly all actives have a fitted effect of over 45% in size. Summed up: as §4
Experiment [15] is described as follows: A CellTox Green Cytotoxicity Assay to monitor cytotoxicity in HepG2 cells - 16 hour (AID 1224876). Further: nearly all actives have a fitted effect of over 45% in size. Summed up:
(§6)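 HepG2 cells were seeded together with the CellTox Green dye at 600 cells/well, left 5 h at 37 C/5% CO2, then given compounds in DMSO. Fluorescence from dye bound to dead-cell DNA was read repeatedly over 40 h of treatment at 37 C.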

Experiment [16] is described as follows: qHTS RealTime-Glo MT Cell Viability Assay in HepG2 cells - 32 hour (AID 1224877). Further: nearly all actives have a fitted effect of over 55% in size. Summed up:
as §1

Experiment [17] in a line: A CellTox Green Cytotoxicity Assay to monitor cytotoxicity in HepG2 cells - 24 hour (AID 1224878). Further: nearly all actives have a fitted effect of over 45% in size. The gist of the method:
as §6

The nature of experiment [18]: A CellTox Green Cytotoxicity Assay to monitor cytotoxicity in HepG2 cells - 40 hour (AID 1224879). Further: nearly all actives have a fitted effect of over 40% in size. Summed up:
as §6

Experiment [19] in a line: qHTS RealTime-Glo MT Cell Viability Assay in HEK293 cells - 0 hour (AID 1224880). The gist of the method: as §5
Experiment [20] in a line: A CellTox Green Cytotoxicity Assay to monitor cytotoxicity in HEK293 cells - 0 hour (AID 1224869). Further: nearly all actives have a fitted effect of over 50% in size. The gist of the method:
as §4
On the % scale 0 is the no-effect control and ±100 the full control effect.

On to `OCC(O)CO`, for which the Potency result in [1], in [2], in experiment [4], in experiment [5], in [7] and in [8] was “inactive” throughout. In addition, the Potency result in experiment [9], in experiment [10], in experiment [11], in experiment [12], in [14] and in experiment [15] was “inactive” throughout. Further, the Potency entry in [16], in [17], in [18] and in experiment [19] was “inactive” in each case. Moreover, the compound was called inactive in [3]. Moreover, in experiment [6], the activity change, positive = activation is 2.36% and 0.0013%. The max response in [13] is -4.06% and 6%.

Consider `CC(O)CCO` (stereo not drawn), for which the Potency result in experiment [1], in experiment [2], in experiment [4], in [7], in [8] and in [10] was “inactive” each time. The Potency result in experiment [11], in [12], in experiment [14], in [15], in [16] and in experiment [17] was “inactive” in each case. Moreover, the Potency result in experiment [18] and in experiment [19] was “inactive” throughout. Besides, the compound was classed as inactive in experiment [3]. In experiment [13], the max response is -0.607% and 26.7%.

Regarding `CCCCC(CC)COC(=O)c1ccc(C(=O)OCC(CC)CCCC)c(C(=O)OCC(CC)CCCC)c1` (stereo not drawn), the Potency entry in experiment [1], in experiment [2], in experiment [4], in [7], in [8] and in experiment [10] was “inactive” in each case. Moreover, the Potency result in experiment [11], in [12], in experiment [14], in [15], in experiment [16] and in experiment [18] was “inactive” in each case. The Potency entry in experiment [19] was “inactive”. For the same compound, in experiment [3], the result was inactive. Besides, the max response in experiment [13] is 0.196% and 3.66%.

`N#Cc1cc(Br)c(O)c(Br)c1`: the Potency entry in experiment [1], in experiment [2], in experiment [7], in experiment [8], in [20] and in experiment [9] was “inactive” each time. In addition, the Potency result in [10], in experiment [11], in experiment [12], in experiment [15], in experiment [16] and in experiment [17] was “inactive” throughout. For the same compound, the Potency entry in [18] and in [19] was “inactive” each time. Moreover, the outcome in [3] was inactive. In experiment [5], the Potency was 48.5 µM (active) and 37.1 µM (active). Further, the activity change, positive = activation in experiment [6] is -51.5% and -34.9%. Further, in experiment [13], the max response was -28.3% and -19.4%.

As to `C=CCN(CC=C)C(=O)C(Cl)Cl`, the Potency result in experiment [1], in experiment [2], in experiment [4], in [7], in [8] and in [9] was “inactive” each time. Moreover, the Potency entry in [10], in experiment [11], in experiment [12], in [15], in experiment [16] and in experiment [18] was “inactive” each time. In experiment [19], the Potency result is “inactive”. The compound was classed as inactive in [3]. For the same compound, in experiment [13], the max response is 8.06% and -1.16%.

Regarding `C=C(C)C(=O)OCC1CO1` (stereo not drawn), the Potency entry in experiment [1], in [2], in [4], in [5], in [7] and in experiment [8] was “inactive” throughout. Besides, the Potency entry in experiment [20], in experiment [9], in [10], in experiment [11], in experiment [12] and in experiment [14] was “inactive” in each case. Also, the Potency result in experiment [15], in experiment [16], in [17], in experiment [18] and in [19] was “inactive” each time. Moreover, the call in [3] was inactive. For the same compound, in [6], the activity change, positive = activation is -2.17% and 2.32%. Besides, the max response in experiment [13] is 9.74% and -15.3%.
